# Measurements: PubChem BioAssay (NCI)
# Compounds without any hit were thinned out: in the full panel of roughly 83,000, 20% have a hit.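 Compound tested at a single concentration for 48 hours in 96-well plates; a percent growth value below 10 was scored as active.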 Unmarked numbers belong to inactive results. Active and inactive are the calls of the source.
# System: HL-60(TB) leukemia
# Experiment: NCI-60 one-dose screen, 48 h (100 = growth as untreated, 0 = no growth, -100 = all killed)
# Conditions: 10 µM unless noted
row,SMILES,growth
1,O=C(Cn1cc(CN2C(=O)c3ccccc3S2(=O)=O)nn1)Nc1ccc([N+](=O)[O-])cc1Cl,94.6%
2,CCOC(=O)C1=C(C)N(C)C(=O)N(C)C1c1ccccc1 (stereo not given),-4.05% (active)
3,O=Cc1ccc(F)cc1,103%
4,O=C(CCCCCCN1CC(=O)N2[C@@H](C3CCCCC3)c3[nH]c4ccccc4c3C[C@H]2C1=O)NO,5.7% (active)
5,CCCC[N+](C)(N)CCCC,104%
6,CCOC(=O)C1C(=O)NC(C(=O)OCC)(C(=O)OCC)C1CC (stereo not given),106%
7,Cc1nc(N)nc2c1CCC(Nc1ccccc1)S2 (stereo not given),97.1%
8,CN(C)CCNC(=O)c1cccn2c(=O)c3cc4ccccc4cc3nc12,-38.5% (active)
9,[2H]C([2H])([2H])Oc1ccc(F)cc1/C=C/C(=O)/C=C(O)/C=C/c1cc(F)ccc1OC([2H])([2H])[2H],77.3%
10,CCC(=O)Oc1cc(/C=C/C(=O)O[C@H]2C[C@H]3CN4CCc5c([nH]c6cc(OC)ccc56)[C@@H]4C[C@@H]3[C@@H](C(=O)OC)[C@@H]2OC)ccc1OC,16.3%
11,COc1ccc(OC)c(Nc2nnc(-c3cc(OC)c(OC)c(OC)c3)o2)c1,95.5%
12,O=C1N/C(=C\c2ccccc2)c2ncccc21,117%
13,COc1ccccc1-c1nc2ccc3[nH]ncc3c2c2c1CCCC2,89.6%
14,O=S(=O)(Cc1ccccc1)c1nc2ccccc2s1,16.9%
15,CCN(CC)CCC(CNc1ccnc2cc(Cl)ccc12)c1ccc(O)cc1 (stereo not given),-1.95% (active)
16,Cc1cc2nc(CC(=O)c3ccccc3)c(=O)[nH]c2cc1C,103%
17,O=C(CC1Sc2ccccc2NC1=O)NNc1ccc(F)cc1 (stereo not given),14.3%
18,C/C=C/C1OC23CCCCC2C(C#N)(C(=N)O3)C1(C#N)C#N (stereo not given),106%
19,Clc1cccc(Cl)c1C(Nc1nc2ccccc2s1)Nc1nc2ccccc2s1,105%
20,COc1ccc(C2c3ccccc3NC(=O)N2C2CCN(C)CC2)c(OC)c1 (stereo not given),92.7%

row,SMILES,growth
1,CC(C)N1CCN(c2ccc(OC[C@H]3CO[C@](Cn4cncn4)(c4ccc(Cl)cc4Cl)O3)cc2)CC1,91.3%
2,C=C1C(=O)O[C@H]2[C@H]1CC/C(COC(=O)NCc1cc(OC)cc(OC)c1)=C\CC[C@@]1(C)O[C@@H]21,-20.1% (active)
3,O=C1c2ccccc2C(=O)N1c1ccccc1,111%
4,CCN(CC)CCCCNc1c2ccccc2[n+](C)c2c1[nH]c1ccccc12,22.7%
5,CC1(C)C(=O)/C(=C\c2cccnc2)C[C@]2(C)[C@H]3CC[C@@H]4[C@@H](C(=O)/C=C/c5ccncc5)CC[C@@]4(C)[C@]3(C)CC[C@@H]12,-11% (active)
6,OC(CNc1ccnc2cc(Cl)ccc12)CNc1ccnc2cc(Cl)ccc12,-5.79% (active)
7,CC[C@@H]1C(=O)N(C)c2cnc(Nc3ccc(C(=O)NC4CCN(C)CC4)cc3OC)nc2N1C1CCCC1,-42.1% (active)
8,O=C(NNC(=O)c1ccc([N+](=O)[O-])cc1)c1ccc([N+](=O)[O-])cc1,88.3%
9,O=C1/C(=C/C(Cl)=C/c2ccccc2)SC(=S)N1CCc1ccc(O)cc1,-7.15% (active)
10,O=C(Nc1ncc(Cc2ccc(Cl)cc2)s1)c1ccc2c(c1)OCCO2,-49.3% (active)
11,CC(=O)/C(=C/c1ccccc1)C(=O)CC(C)C,38.8%
12,CCOC(=O)c1c2c(c(C)n1C)-c1nn(Cc3ccc(OC)cc3)cc1CC2,73.1%
13,O=C(CS)Nc1ccc2ccccc2c1,120%
14,COc1ccc(C(=O)C2=CC(=O)C(=O)C2)cc1OC,110%
15,Nc1c(Cl)cc2c(c1Br)C(=O)c1ccccc1C2=O,70.7%
16,Cc1ncc(C(=O)Nc2ccc(CN3CCN(C)CC3)c(C(F)(F)F)c2)cc1C#Cc1cnc(N)c2cnccc12,16.1%
17,N#Cc1c(NC(=O)c2ccccc2)sc2c1CCC(=O)C2,-2.62% (active)
18,COCCOCCOCc1n(Cc2ccc3ccccc3c2)c2ccccc2[n+]1Cc1ccc2ccccc2c1,-53.5% (active)
19,COc1cc(/C=C/C(=O)/C=C/c2ccc(-n3ccnc3)cc2)ccc1O,36.2%
20,O=c1c2cc(Br)cc(Br)c2nc(-c2ccc(Cl)cc2)n1/N=C\c1ccccc1F,82%
